From PubChem BioAssay
Compounds with a hit are over-represented: about 12% of the library has one in this group of screens.
G9a inh: inhibitors of human histone lysine methyltransferase G9a; G9a H3K9 monomethylation, AlphaScreen, 2 h; Potency, µM (titrated, usually from 102 µM), hits mostly inhibitors; 8.8% of 350,000 active; Q96KQ7; AID 504332; further: nearly all actives have a fitted effect of over 75% in size
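Signal arises when biotinylated H3K9 peptide, once monomethylated, bridges streptavidin donor and antibody-captured acceptor beads. Enzyme at 20 nM was preincubated 15 min with test compounds; peptide 500 nM and SAM 20 uM then reacted for 2 h.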
BAZ2B inh: blocks human BAZ2B. Q9UIF8. AlphaScreen BAZ2B-H3K14Ac peptide displacement. Potency, µM (top dose mostly 114 µM), usual class: inhibitors. 4.4% of 360,000 active. AID 504333; further: nearly all actives have a fitted effect of over 60% in size
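In this displacement format the biotinylated H3(5-23) peptide acetylated at Lys14 serves as ligand at 50 nM, with BAZ2B at 50 nM in PBS pH 7.4 containing 0.01% Tween-20. Donor and acceptor beads are 10 ug/mL final.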
HP1b binding inh: inhibitors of HP1-beta chromodomain binding to methylated histone tails | P83916 | AlphaScreen HP1-beta / biotin-H3K9me3 peptide binding | Potency, µM (titrated, usually from 114 µM), hits mostly inhibitors | 0.56% of 390,000 active | AID 540317; further: nearly all actives have a fitted effect of over 70% in size
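HP1-beta protein (50 nM final) preincubated 30 min at room temperature with biotinylated H3(1-18)K9me3 peptide (50 nM) in PBS pH 7.4, 0.01% Tween-20, then compound added for 30 min. AlphaScreen streptavidin donor/nickel chelate acceptor beads (10 ug/mL final), 30 min dark, luminescence read.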
JMJD2A Tudor: blocks the human JMJD2A Tudor domain. O75164. AlphaScreen JMJD2A-Tudor / H3K4me3 peptide binding. Potency, µM (doses to about 114 µM), most hits filed as inhibitors. 4.4% of 390,000 active. AID 504339; further: nearly all actives have a fitted effect of over 50% in size
Target sequence (O75164 whole entry, looked up, the tested form may be a part): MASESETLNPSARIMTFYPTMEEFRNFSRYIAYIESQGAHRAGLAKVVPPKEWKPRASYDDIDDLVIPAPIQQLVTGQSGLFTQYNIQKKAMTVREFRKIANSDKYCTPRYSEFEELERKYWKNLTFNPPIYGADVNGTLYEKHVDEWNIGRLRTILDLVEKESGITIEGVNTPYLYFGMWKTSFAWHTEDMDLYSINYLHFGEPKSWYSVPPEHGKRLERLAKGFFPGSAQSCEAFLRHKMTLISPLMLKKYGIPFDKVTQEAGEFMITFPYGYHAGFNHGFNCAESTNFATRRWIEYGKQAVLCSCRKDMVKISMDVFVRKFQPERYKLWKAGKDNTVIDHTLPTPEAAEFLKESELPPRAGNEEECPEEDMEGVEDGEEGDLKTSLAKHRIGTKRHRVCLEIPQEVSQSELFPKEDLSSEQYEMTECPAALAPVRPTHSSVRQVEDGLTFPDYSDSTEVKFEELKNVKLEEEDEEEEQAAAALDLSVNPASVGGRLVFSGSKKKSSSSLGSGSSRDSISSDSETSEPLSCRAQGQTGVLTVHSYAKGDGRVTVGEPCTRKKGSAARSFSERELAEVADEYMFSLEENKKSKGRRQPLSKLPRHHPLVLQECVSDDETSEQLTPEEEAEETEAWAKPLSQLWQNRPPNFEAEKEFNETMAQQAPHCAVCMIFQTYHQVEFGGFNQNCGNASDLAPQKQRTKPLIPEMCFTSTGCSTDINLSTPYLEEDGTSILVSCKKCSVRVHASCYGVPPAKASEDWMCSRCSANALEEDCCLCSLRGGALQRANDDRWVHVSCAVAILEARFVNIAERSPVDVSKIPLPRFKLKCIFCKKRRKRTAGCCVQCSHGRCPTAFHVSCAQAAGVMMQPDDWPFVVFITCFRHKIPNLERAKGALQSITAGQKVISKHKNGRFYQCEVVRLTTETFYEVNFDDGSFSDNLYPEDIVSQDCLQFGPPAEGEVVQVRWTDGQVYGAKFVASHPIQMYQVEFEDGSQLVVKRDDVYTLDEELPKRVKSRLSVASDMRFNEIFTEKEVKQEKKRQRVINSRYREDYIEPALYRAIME
Sfp PPTase inh: blocks B. subtilis Sfp PPTase activity; Q9F4F7; Biochemical Sfp PPTase activity, qHTS; Potency, µM, most hits filed as inhibitors; 3.5% of 310,000 active; AID 1490;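 further: the enzyme is Sfp with the accession as filed and its product quenches rhodamine fluorescence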
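Sfp 15 nM + cpd, 15 min RT; start w/ rhodamine-CoA 5 uM, BHQ-2-YbbR 12.5 uM (final); 50 mM Hepes pH 7.6, 10 mM MgCl2, 0.01% NP-40, 0.01% BSA; read 525/598 nm at 0 and 30 min.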
Of the large screens only hits and unclear results are named; the others gave an inactive call. The call rests on the fitted dose curve; in most records, active means well fitted curve in the direction sought with a large enough effect; inconclusive means small, poorly fitted or top-dose-only effect, or another doubt; inactive means no such curve, though single readings can be large; an effect the other way counts as inactive or inconclusive.

O=C(NC1CCCCC1)C(=S)N1CCOCC1	G9a inh inconclusive, Sfp PPTase inh 50.1µM
CCNc1nc(NCC)nc(N/N=C/c2ccc(O)c(O)c2)n1	G9a inh 40µM, BAZ2B inh inconclusive, Sfp PPTase inh 50µM
CCC(C)C(=O)Nc1nnc(CCc2ccccc2)s1 (centres undefined)	JMJD2A Tudor 70.8µM (no result: G9a inh)
CC1(C)CC(=O)C2=C(C1)N(Cc1ccco1)C(=O)C2(NC(=O)c1ccc(Cl)cc1Cl)C(F)(F)F (centres undefined)	none
COc1ccc(OC)c(C2C(C(=O)c3sc(C)nc3C)=C(O)C(=O)N2CCN2CCOCC2)c1 (centres undefined)	G9a inh 44.7µM
O=C(Nc1nnc(C2=COCCO2)o1)c1ccc(S(=O)(=O)N2CCCC2)cc1	G9a inh inconclusive, JMJD2A Tudor 50µM (no result: BAZ2B inh)
CN1CC[C@]23c4ccccc4N[C@H]1[C@]21CCN(C)[C@H]3Nc2ccccc21	G9a inh inconclusive (no result: Sfp PPTase inh)
COc1ccc(CN2CCN(Cc3cc4ccccc4o3)CC2CCO)cc1C (centres undefined)	none
CN(C(=O)c1ccc(NC(=O)Cc2ccc(NC(=O)C3CCCN(C(=O)c4ccccc4)C3)cc2)cc1)C1CCCC1 (centres undefined)	none (no result: G9a inh, BAZ2B inh, Sfp PPTase inh)
CCc1cccc(Nc2c3c(nc4ncnn24)CCC3)c1	none
Cc1cc(=O)[nH]c(NN=C(CC(C)C)CC(C)C)n1	G9a inh inconclusive, JMJD2A Tudor inconclusive, Sfp PPTase inh 56µM
CCCCN(C)CCC(=O)Nc1ccc(C)cc1	G9a inh inconclusive
CCN(CC)CCn1c2ccccc2c2nc3ccc([N+](=O)[O-])cc3cc21	none
O=C(COc1ccccc1C(=O)N/N=C\c1ccc(O)c(O)c1)N/N=C/c1ccc(O)c(O)c1	G9a inh inconclusive, BAZ2B inh 1.6µM, HP1b binding inh 7.9µM, JMJD2A Tudor 2.2µM, Sfp PPTase inh inconclusive
Clc1cccc(OCCN2CCNCC2)c1	G9a inh 14µM, HP1b binding inh inconclusive, JMJD2A Tudor 18µM
Cc1nc(C)c(C(=O)Nc2ncc([N+](=O)[O-])s2)o1	G9a inh 10µM, BAZ2B inh inconclusive, JMJD2A Tudor inconclusive
Nc1c(-c2n[nH]c(=S)n2-c2ccc(Cl)cc2Cl)cnn1-c1ccccc1	G9a inh 4.47µM
COc1ccccc1N(CC(=O)Nc1ccc(S(=O)(=O)N2CCCCC2)cc1)S(C)(=O)=O	none
Oc1ccc(Nc2nc(-c3cccnc3)cs2)cc1	G9a inh 39.8µM, BAZ2B inh inconclusive, JMJD2A Tudor inconclusive
O=C(O)CSc1nnc(CNc2ccc(Cl)cc2)n1Cc1ccccc1	BAZ2B inh inconclusive, JMJD2A Tudor 79µM
O=C(CNC(=O)c1cccc(F)c1)OCC(=O)N1CCN(C(=O)c2ccco2)CC1	none
CC[n+]1c(C)sc2sc3ccccc3c21	G9a inh 1µM, BAZ2B inh 25.1µM, Sfp PPTase inh 2.82µM (no result: HP1b binding inh, JMJD2A Tudor)
CC(C)=NOCc1ccc(-c2cn([C@@H]3COC[C@H]3O)nn2)cc1	G9a inh 40µM (no result: HP1b binding inh, JMJD2A Tudor)
COc1ccc2c(CCNC(=O)c3ccco3)c[nH]c2c1	none
CN(CC(=O)Nc1ccccc1Br)CC(=O)NC(c1ccccc1)c1ccccc1	BAZ2B inh inconclusive (no result: Sfp PPTase inh)
Cc1ccc(S(=O)(=O)Nn2cnnc2)cc1	Sfp PPTase inh inconclusive (no result: G9a inh)
CNCC(O)Cn1c2c(c3ccccc31)CCCC2 (centres undefined)	G9a inh 50µM, BAZ2B inh inconclusive, JMJD2A Tudor 28µM
CCOC(=O)C1(C(F)(F)F)N=C(c2cccnc2)OC(N2CCOCC2)=N1 (centres undefined)	none
CCOc1ccc(NCc2cccn2-c2nnc(N3CCC(C(=O)NCCCN4C(C)CCCC4C)CC3)s2)cc1 (centres undefined)	G9a inh 39.8µM, BAZ2B inh 39.8µM, JMJD2A Tudor 56.2µM
C/C(=N/Nc1ccc(C)cc1)C1(C)N(O)C(C)(C)C(c2ccco2)=[N+]1[O-] (centres undefined)	G9a inh 7.08µM, BAZ2B inh inconclusive
O=C(COc1ccc2c(c1)OCO2)Nc1ccc(Cl)cn1	none
Cc1cccc(OCC(=O)Nc2ncn[nH]2)c1C	BAZ2B inh 50µM
Oc1cc2c(cc1CN1CCN(c3cccc(C(F)(F)F)c3)CC1)CCC2	none
CCN(CC(=O)Nc1ccc(NC(C)=O)cc1)C(=O)/C=C/c1cn(-c2ccccc2)nc1-c1cccs1	G9a inh 32µM (no result: Sfp PPTase inh)
CN(C)S(=O)(=O)c1ccc(N)c([N+](=O)[O-])c1	none
